Source: the supplement of paper PMC11732987, “Enantioselective OTUD7B fragment discovery through chemoproteomics screening and high-throughput optimisation” (Communications Chemistry, 2025)

What was measured:
Experiment in all cases: log2 ratio of Biotin-Ahx-Ub-VS probe labelling (fragment/DMSO); higher = less target engagement (more negative = stronger competition), active = hit call of the paper (q ≤ 0.05, log2 ratio ≤ -1)
Settings in all cases: compound concentration: 200 uM; treatment time: 3 h
USP19 = biological target: T1, USP19 (UniProt O94966)
T1 sequence (whole entry): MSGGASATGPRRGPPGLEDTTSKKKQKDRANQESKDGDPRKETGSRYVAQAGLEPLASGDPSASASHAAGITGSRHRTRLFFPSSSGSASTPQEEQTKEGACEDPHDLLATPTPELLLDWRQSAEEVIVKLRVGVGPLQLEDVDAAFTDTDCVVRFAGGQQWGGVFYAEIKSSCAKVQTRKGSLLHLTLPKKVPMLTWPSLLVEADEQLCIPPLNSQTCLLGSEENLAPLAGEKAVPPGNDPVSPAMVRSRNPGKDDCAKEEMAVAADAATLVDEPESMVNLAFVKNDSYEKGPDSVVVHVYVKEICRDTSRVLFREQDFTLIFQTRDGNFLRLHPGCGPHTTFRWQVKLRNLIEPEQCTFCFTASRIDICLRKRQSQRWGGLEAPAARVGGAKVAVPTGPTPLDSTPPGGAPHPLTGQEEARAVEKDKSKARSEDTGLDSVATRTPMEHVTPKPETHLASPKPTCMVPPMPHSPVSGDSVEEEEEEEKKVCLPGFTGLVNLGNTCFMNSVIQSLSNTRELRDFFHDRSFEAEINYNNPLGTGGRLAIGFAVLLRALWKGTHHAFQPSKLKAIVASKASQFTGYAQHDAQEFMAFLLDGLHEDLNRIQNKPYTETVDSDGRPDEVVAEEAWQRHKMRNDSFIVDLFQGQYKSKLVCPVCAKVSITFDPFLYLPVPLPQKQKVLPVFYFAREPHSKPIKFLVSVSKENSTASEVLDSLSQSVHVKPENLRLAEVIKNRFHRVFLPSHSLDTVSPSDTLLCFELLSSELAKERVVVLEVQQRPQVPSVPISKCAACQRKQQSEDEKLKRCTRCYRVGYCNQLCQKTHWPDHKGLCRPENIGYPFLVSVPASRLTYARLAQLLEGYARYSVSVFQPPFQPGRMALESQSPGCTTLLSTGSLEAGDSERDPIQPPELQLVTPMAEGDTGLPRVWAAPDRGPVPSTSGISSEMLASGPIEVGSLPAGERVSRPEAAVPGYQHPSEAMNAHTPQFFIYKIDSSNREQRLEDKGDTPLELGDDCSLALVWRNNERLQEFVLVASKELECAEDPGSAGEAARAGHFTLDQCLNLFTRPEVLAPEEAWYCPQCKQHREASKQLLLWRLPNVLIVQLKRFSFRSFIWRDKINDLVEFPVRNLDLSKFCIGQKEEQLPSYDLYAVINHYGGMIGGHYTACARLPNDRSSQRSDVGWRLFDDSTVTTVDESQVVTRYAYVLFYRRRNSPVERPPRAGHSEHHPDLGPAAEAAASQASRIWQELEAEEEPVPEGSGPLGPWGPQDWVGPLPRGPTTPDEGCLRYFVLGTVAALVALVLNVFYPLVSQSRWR
In short: (§1)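 Global-median-normalised Spectronaut label-free quantities were compared by unpaired t-test, and values are average log2 ratios of fragment over vehicle. Only proteins with ≥2 unique peptides were used. HEK293T lysate (495 µg per sample) was treated in triplicate with fragment at 200 µM or vehicle for 3 h and then with Biotin-Ahx-Ub-VS at 0.5 µM final for 1 h. Labelled DUBs were then NeutrAvidin-enriched, digested with LysC and trypsin, and run by diaPASEF LC-MS/MS.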

USP22 = biological target: T2, USP22 (UniProt Q9UPT9)
T2 sequence (whole entry): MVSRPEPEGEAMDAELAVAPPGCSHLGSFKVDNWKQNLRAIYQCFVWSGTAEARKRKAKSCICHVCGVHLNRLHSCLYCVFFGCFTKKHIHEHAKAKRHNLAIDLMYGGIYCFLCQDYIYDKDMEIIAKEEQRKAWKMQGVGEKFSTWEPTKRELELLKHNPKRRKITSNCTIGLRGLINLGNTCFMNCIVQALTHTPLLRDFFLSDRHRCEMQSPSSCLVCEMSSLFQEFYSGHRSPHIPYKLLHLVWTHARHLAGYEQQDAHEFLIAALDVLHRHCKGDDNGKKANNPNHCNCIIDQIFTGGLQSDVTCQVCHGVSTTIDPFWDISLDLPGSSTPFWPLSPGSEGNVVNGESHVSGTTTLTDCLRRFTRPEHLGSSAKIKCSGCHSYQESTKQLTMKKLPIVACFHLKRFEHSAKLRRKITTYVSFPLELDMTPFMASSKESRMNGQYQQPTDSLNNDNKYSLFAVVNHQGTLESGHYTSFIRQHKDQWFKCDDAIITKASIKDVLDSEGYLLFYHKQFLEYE
In short: as §1

USP24 = USP24 (UniProt Q9UPU5)
USP24, sequence (Q9UPU5 whole entry): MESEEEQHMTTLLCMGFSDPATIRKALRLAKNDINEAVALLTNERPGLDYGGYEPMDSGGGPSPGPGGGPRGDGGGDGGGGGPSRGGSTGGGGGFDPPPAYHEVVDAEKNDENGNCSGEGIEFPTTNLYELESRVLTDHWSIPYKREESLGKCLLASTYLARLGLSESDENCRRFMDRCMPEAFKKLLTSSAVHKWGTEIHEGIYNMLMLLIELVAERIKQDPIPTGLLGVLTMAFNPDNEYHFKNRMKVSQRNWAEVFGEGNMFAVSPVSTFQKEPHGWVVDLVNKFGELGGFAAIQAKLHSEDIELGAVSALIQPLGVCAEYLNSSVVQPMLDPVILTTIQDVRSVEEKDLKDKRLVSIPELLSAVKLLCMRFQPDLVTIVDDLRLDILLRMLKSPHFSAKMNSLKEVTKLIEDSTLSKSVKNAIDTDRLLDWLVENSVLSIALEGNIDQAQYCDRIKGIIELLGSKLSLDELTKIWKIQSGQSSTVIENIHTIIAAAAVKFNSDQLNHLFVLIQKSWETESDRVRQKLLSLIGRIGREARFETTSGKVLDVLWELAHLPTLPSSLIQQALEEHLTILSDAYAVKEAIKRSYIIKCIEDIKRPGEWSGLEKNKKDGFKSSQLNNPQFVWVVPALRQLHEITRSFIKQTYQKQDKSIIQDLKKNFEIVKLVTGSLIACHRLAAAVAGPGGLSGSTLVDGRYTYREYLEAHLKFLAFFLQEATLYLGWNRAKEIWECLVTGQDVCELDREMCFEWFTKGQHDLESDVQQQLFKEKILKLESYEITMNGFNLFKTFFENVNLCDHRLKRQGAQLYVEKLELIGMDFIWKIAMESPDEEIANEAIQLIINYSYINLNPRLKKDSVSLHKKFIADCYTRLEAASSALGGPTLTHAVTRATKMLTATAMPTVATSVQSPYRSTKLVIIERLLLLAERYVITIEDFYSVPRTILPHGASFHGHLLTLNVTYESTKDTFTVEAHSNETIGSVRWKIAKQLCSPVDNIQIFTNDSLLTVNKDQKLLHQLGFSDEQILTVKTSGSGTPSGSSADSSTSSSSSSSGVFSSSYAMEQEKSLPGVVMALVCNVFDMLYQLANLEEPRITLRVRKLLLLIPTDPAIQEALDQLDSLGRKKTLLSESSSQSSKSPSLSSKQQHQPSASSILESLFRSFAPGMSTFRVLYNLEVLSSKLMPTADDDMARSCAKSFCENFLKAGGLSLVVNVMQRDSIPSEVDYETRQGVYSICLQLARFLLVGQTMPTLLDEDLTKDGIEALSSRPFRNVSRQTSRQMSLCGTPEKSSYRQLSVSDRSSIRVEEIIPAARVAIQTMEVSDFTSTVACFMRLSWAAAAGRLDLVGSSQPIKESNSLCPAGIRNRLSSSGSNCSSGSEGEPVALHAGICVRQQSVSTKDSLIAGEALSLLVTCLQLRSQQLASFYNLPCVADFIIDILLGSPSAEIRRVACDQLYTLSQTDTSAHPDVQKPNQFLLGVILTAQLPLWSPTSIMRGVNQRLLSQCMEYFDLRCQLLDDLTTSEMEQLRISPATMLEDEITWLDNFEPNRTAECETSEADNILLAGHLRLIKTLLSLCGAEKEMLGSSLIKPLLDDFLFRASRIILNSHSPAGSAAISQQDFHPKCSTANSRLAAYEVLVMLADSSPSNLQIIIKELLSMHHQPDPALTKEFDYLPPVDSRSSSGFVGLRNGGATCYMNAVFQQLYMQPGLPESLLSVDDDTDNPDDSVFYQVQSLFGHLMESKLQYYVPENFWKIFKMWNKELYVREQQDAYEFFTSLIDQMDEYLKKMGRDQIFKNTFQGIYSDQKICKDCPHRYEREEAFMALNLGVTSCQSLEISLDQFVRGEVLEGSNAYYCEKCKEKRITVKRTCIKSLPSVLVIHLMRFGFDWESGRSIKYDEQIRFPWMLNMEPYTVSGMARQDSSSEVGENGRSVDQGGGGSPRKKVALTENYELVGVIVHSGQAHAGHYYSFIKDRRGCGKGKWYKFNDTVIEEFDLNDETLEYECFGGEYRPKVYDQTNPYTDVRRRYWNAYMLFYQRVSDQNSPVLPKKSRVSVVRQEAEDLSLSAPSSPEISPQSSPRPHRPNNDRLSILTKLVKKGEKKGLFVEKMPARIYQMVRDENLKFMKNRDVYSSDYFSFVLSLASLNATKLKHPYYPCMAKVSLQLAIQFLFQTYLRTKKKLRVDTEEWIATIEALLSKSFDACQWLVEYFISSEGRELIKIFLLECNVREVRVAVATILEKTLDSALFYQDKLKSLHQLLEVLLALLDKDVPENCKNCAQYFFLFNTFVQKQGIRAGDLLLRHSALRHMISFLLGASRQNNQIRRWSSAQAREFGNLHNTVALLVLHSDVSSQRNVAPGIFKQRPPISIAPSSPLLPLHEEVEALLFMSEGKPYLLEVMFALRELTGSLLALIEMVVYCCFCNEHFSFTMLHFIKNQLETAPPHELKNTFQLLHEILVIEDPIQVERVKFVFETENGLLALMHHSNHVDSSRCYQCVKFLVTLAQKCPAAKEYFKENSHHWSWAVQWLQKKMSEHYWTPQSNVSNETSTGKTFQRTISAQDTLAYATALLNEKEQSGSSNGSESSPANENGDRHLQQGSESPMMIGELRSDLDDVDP
In short: as §1

USP25 = biological target: T3, USP25 (UniProt Q9UHP3)
T3 sequence (whole entry): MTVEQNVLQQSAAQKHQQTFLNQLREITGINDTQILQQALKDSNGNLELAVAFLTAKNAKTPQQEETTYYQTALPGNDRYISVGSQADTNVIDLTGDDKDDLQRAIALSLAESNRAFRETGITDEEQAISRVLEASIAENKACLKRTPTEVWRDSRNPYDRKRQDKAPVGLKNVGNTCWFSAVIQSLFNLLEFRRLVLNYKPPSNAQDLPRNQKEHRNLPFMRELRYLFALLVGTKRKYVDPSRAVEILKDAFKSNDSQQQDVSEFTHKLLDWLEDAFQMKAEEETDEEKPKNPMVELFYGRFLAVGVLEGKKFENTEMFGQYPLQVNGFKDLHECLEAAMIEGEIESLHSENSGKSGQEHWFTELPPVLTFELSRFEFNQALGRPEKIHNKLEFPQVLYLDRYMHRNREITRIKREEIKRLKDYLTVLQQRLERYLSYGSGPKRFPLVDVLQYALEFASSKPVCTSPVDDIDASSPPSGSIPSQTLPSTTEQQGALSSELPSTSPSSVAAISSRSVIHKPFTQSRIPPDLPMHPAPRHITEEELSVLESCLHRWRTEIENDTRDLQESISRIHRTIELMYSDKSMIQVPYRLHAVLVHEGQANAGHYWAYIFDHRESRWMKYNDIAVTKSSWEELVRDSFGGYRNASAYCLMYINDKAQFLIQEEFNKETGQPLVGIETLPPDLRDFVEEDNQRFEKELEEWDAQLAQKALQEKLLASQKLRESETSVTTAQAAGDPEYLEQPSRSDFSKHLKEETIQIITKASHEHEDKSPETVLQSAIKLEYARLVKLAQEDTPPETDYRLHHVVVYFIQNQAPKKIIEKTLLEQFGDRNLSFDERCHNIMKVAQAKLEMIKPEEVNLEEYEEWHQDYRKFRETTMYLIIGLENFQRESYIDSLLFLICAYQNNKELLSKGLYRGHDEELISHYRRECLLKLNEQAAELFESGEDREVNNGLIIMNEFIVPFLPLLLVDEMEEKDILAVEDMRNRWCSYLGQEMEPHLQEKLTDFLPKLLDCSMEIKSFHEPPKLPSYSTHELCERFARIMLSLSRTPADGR
In short: as §1

USP28 = biological target: T4, USP28 (UniProt Q96RU2)
T4 sequence (whole entry): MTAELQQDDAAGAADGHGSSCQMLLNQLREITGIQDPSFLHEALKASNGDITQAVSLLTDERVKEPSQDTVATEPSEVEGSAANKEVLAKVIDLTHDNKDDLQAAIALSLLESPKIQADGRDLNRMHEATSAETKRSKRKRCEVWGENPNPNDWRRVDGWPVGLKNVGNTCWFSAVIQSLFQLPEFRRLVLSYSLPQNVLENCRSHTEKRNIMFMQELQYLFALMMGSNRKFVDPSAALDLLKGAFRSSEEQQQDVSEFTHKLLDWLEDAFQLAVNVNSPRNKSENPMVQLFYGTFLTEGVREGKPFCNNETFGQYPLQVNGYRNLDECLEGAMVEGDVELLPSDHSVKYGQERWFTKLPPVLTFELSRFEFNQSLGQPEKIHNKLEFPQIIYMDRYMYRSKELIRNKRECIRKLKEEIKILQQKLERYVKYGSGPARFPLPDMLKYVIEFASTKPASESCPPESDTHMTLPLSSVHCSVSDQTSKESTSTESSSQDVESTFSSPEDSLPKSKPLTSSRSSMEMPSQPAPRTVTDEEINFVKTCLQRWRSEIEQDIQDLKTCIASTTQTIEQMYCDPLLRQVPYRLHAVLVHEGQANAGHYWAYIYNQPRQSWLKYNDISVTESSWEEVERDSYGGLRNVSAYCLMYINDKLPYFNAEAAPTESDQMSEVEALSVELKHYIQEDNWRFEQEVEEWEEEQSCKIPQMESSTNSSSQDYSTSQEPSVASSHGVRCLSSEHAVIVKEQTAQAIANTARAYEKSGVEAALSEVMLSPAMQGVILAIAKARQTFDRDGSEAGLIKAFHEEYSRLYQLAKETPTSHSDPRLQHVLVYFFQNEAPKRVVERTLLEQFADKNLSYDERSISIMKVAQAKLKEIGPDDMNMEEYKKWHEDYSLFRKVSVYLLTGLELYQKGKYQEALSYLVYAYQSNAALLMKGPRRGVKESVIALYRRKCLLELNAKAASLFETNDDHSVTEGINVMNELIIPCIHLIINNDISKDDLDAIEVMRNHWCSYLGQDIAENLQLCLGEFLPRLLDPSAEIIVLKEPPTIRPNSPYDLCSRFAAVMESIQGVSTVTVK
In short: as §1

Measured: log2 ratio of Biotin-Ahx-Ub-VS probe labelling

Cc1ccc(-c2nnc(C)[nH]2)c(NC(=O)CCl)c1
inactive: USP19 0.0362 | USP22 0.0459 | USP24 -0.204 | USP25 -0.734 | USP28 -0.643
